From PubChem BioAssay (Tox21)
Records with an inconclusive call do not appear. The source made the active and inactive calls. Unless noted, calls come from the whole dose curve; as a rule, active = well fitted curve in the direction sought with a large enough effect in the repeat runs; inconclusive = weak or mixed curves; inactive = no such curve, though single readings can be large; an effect the other way counts as inactive or inconclusive.

Tests used:
[1] = qHTS assay for small molecules that induce genotoxicity in human embryonic kidney cells expressing luciferase-tagged ATAD5 (AID 651632); note: nearly all actives have a fitted effect of over 15% in size
How it was run: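 ATAD5-luc HEK293T, 2,000 cells/well; cpd or DMSO pin-transferred; 16 hr, 37C/5% CO2; Amplite 30 min RT; luminescence.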

[2] = qHTS assay for small molecule agonists of the p53 signaling pathway - cell viability (AID 651633; calls by dose curve;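 note: p53RE-bla HCT reporter cells with a stable beta-lactamase p53 reporter; series mostly up to about 83 µM; nearly all actives have a fitted effect of over 30% in size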)
How it was run: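 Viability counter-read: CellTiter-Glo luminescence (30 min, room temperature) in the same p53RE-bla plates. These plates had been exposed to compounds for 16 h at 37 C.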

[3] = qHTS assay for small molecules that induce genotoxicity in human embryonic kidney cells expressing luciferase-tagged ATAD5 - cell viability (AID 651634; calls by dose curve; note: nearly all actives have a fitted effect of over 25% in size)
How it was run: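 Fluorescence from CellTiter-Fluor, reporting protease activity within live cells, served as the viability read-out. HEK293T cells carrying luciferase-tagged ATAD5 had been treated with compound for 15.5 hr at 37C.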

[4] = qHTS assay for small molecule disruptors of the mitochondrial membrane potential - cell viability (AID 720634; calls by dose curve;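 note: human HepG2 liver cancer cells; series mostly up to about 83 µM; nearly all actives have a fitted effect of over 20% in size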)
How it was run: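 Cells: HepG2, 2,000/well, attached overnight. Compound 1 hr, 37 C/5% CO2. +m-MPI dye, +CellTiter-Glo 30 min RT. Readout: luminescence (ATP).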

[5] = qHTS assay to test for compound auto fluorescence at 590 nm (red) in HepG2 cells (AID 720674)
How it was run: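 1 hr compound incubation on HepG2 cells, 37 C, 5% CO2; plate read ex 540 nm / em 590 nm; intensities reported as Rose Bengal sodium equivalents.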

[6] = qHTS assay to test for compound auto fluorescence at 535 nm (green) in HepG2 cells (AID 720675)
[7] = qHTS assay to test for compound auto fluorescence at 460 nm (blue) in HEK293 cells (AID 720678)
How it was run: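 HEK293 cells (2,000 per well, medium with 10% dialyzed FBS) attached for 4-5 hr at 37C, then received compound and stood overnight at 37C, 5% CO2. Blue fluorescence was read at Ex/Em 405/460 nm and expressed relative to triamterene.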

[8] = qHTS assay to test for compound auto fluorescence at 590 nm (red) in HEK293 cells (AID 720679)
How it was run: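 HEK293 cells (2,000/well, medium with 10% dialyzed FBS) attached for 4-5 hr at 37C, received 23 nL compound and were incubated overnight at 37C, 5% CO2. Red fluorescence was then read at 540/590nm Ex/Em, referenced to Rose Bengal sodium.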

[9] = qHTS assay to test for compound auto fluorescence at 535 nm (green) in HEK293 cells (AID 720680)
[10] = qHTS assay to test for compound auto fluorescence at 460 nm (blue) in HEK293 cell free culture (AID 720681)
How it was run: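 Blue fluorescence (Ex 405/Em 460 nm, triamterene-equivalent) was read immediately after pin transfer of compound or DMSO into medium (DMEM, 10% FBS) without cells.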

[11] = qHTS assay to test for compound auto fluorescence at 535 nm (green) in HEK293 cell free culture (AID 720682)
How it was run: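 Green-label autofluorescence (485 nm excitation, 535 nm emission) measured on compound added to cell-free culture medium (DMEM, 10% FBS). Output is expressed relative to fluorescein.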

[12] = qHTS assay to test for compound auto fluorescence at 590 nm (red) in HEK293 cell free culture (AID 720683)
How it was run: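 Red-channel autofluorescence of compounds in culture medium (DMEM, 10% FBS), no cells, measured at 540/590 nm. Rose Bengal sodium is the reference fluorophore for equivalence.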

[13] = qHTS assay to test for compound auto fluorescence at 590 nm (red) in HepG2 cell free culture (AID 720684)
How it was run: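 Plate contents were MEM with 10% FBS plus test compound or DMSO, no cells. Fluorescence was recorded with 540 nm excitation and 590 nm emission.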

[14] = qHTS assay to test for compound auto fluorescence at 460 nm (blue) in HepG2 cell free culture (AID 720685)
How it was run: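 Compound (23 nL) or DMSO pinned into cell-free MEM with 10% FBS; blue fluorescence read at 405/460 nm excitation/emission, expressed as auto-fluorescence equivalency to triamterene.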

[15] = qHTS assay to test for compound auto fluorescence at 535 nm (green) in HepG2 cell free culture (AID 720686)
[16] = qHTS assay to test for compound auto fluorescence at 460 nm (blue) in HepG2 cells (AID 720687)
How it was run: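 Blue-channel autofluorescence (Ex/Em 405/460 nm, triamterene-equivalent) was measured after 1 hr compound exposure at 37 C, 5% CO2. Cells were HepG2, plated overnight at 37 C in MEM plus 10% FBS.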

[17] = target: Glucocorticoid receptor (Homo sapiens) (UniProt P04150); assay: qHTS assay to identify small molecule agonists of the glucocorticoid receptor (GR) signaling pathway (AID 720691; active = well fitted activation curve with a large enough effect in the signal ratio in the repeat runs, not every such curve was filed as active; the % refers to the signal ratio)
How it was run: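 Fluorescence intensity from LiveBLAzer B/G FRET substrate (2 h, room temperature) reports beta-lactamase expression driven by the glucocorticoid response element in GR-bla HeLa cells after 18 h compound exposure at 37 C.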

[18] = qHTS assay for small molecule disruptors of the mitochondrial membrane potential (AID 720635)
How it was run: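 Mitochondrial membrane potential tracked with Mito-MPS dye, red aggregates (ex 540/em 590 nm) against green monomers (ex 490/em 535 nm). Compound treatment 1 hr at 37C, dye 30 min in HepG2.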

[19] = target: Glucocorticoid receptor (Homo sapiens) (UniProt P04150); assay: qHTS assay to identify small molecule antagonists of the glucocorticoid receptor (GR) signaling pathway (AID 720692; active = well fitted inhibition curve with a large enough effect in the signal ratio in the repeat runs, not every such curve was filed as active; the % refers to the signal ratio)
How it was run: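 HeLa GR-bla cells; cmpd + dex 5 nM final, 18 h 37 C; LiveBLAzer B/G FRET substrate 2 h RT; fluorescence intensity read. Antagonist mode, qHTS.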

Measured: Potency

Glucocorticoid receptor (Homo sapiens), sequence (P04150 whole entry, looked up): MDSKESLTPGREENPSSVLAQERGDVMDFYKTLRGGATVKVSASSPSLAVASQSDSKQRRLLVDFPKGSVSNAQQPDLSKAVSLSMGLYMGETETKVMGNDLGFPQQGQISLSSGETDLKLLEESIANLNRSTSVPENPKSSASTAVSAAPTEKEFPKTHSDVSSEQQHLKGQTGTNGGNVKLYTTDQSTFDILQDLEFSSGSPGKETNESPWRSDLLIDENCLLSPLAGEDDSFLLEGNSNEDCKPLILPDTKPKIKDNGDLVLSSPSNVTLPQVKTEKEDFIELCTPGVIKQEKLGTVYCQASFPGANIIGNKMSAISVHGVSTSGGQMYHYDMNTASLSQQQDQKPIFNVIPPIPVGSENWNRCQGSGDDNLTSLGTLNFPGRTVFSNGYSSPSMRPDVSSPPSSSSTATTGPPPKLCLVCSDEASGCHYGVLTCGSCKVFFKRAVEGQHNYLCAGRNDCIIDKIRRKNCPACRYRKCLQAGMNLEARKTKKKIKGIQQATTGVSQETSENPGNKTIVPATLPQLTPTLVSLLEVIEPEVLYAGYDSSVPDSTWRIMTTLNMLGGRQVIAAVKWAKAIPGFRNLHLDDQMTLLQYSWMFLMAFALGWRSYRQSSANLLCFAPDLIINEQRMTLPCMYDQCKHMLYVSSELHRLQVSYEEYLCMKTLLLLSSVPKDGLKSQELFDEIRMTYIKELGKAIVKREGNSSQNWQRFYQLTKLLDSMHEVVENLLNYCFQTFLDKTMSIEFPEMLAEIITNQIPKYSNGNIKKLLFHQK

CCCCCCCCCCCCCC(=O)OCC(O)CO (stereo not given)
not listed: [18] | [19]
inactive: all other assays above

CC[C@H]1OC(=O)[C@H](C)[C@@H](O[C@H]2C[C@@](C)(OC)[C@@H](O)[C@H](C)O2)[C@H](C)[C@@H](O[C@@H]2O[C@H](C)C[C@H](N(C)C)[C@H]2O)[C@](C)(O)C[C@@H](C)/C(=N\OCOCCOC)[C@H](C)[C@@H](O)[C@]1(C)O
not listed: [14]
inactive: all other assays above

COC(C)(C)OC
not listed: [14] | [17] | [18] | [19]
inactive: all other assays above
